According to PubChem BioAssay AID1159580 (chemical genetic matrix, 2015):
Values joined by “and” are separate entries in the source; they are usually repeats but may differ in a detail not shown here. Identical values can stand only once. Among all 5,500 compounds or so, about 2,000 (36%) were called active. Not shown: some 18% with an inconclusive outcome. No stated cut-off is given here; in the data, active means normalized growth mostly below about 0.91 (no sharp cut-off); inconclusive means no clear call, values can overlap the other calls; inactive means mostly above about 0.92. This is one part of the list.

Test: chemical genetic growth profiling, strain panel (AID 1159580);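 further: tested at 20 µM; growth read once vehicle control cultures reached saturation at 30 °C; 1 = growth at the plate median or of vehicle wells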
Conditions: S. cerevisiae deletion strains, growth OD

Measured: normalized growth

CC(C)NCC(O)c1cc(O)cc(O)c1 (stereo not drawn)
inactive: locus YAL013W, strain DEP1, stronger effect = lower value 1.03 | locus YAL021C, strain ccr4, stronger effect = lower value 0.974 | locus YAL026C, strain drs2, stronger effect = lower value 1 | locus YAL030W, strain snc1, stronger effect = lower value 0.994 | locus YAL040C, strain CLN3, stronger effect = lower value 1.02 | locus YBL061C, strain skt5, stronger effect = lower value 0.991 | locus YBR009C, strain hhf1, stronger effect = lower value 1.01 | locus YBR021W, strain FUR4, stronger effect = lower value 1.02 | locus YBR023C, strain chs3, stronger effect = lower value 0.984 | locus YBR171W, strain sec66, stronger effect = lower value 0.998 | locus YBR229C, strain ROT2, stronger effect = lower value 1 | locus YBR231C, strain swc5, stronger effect = lower value 0.993 | locus YBR279W, strain paf1, stronger effect = lower value 0.992 | locus YCL011C, strain gbp2, stronger effect = lower value 0.982 | locus YCL016C, strain dcc1, stronger effect = lower value 0.976 | locus YCL029C, strain bik1, stronger effect = lower value 0.983 | locus YCL061C, strain MRC1 (second series), stronger effect = lower value 1.01 | locus YCL061C, strain MRC1, stronger effect = lower value 0.991 | locus YCL069W, strain vba3, stronger effect = lower value 0.992 | locus YCR088W, strain abp1, stronger effect = lower value 0.994 | locus YDL005C, strain med2, stronger effect = lower value 1 | locus YDL035C, strain GPR1, stronger effect = lower value 1.01 | locus YDL040C, strain nat1, stronger effect = lower value 0.994 | locus YDL074C, strain BRE1, stronger effect = lower value 1.01 | locus YDL101C, strain DUN1, stronger effect = lower value 1 | locus YDL134C, strain PPH21, stronger effect = lower value 1.01 | locus YDL185W, strain tfp1, stronger effect = lower value 0.964 | locus YDL192W, strain arf1, stronger effect = lower value 0.984 | locus YDR001C, strain nth1, stronger effect = lower value 0.983 | locus YDR069C, strain doa4, stronger effect = lower value 1.01 | locus YDR101C, strain arx1, stronger effect = lower value 1.02 | locus YDR137W, strain rgp1, stronger effect = lower value 0.977 | locus YDR150W, strain NUM1, stronger effect = lower value 0.996 | locus YDR159W, strain sac3, stronger effect = lower value 1.03 | locus YDR162C, strain NBP2, stronger effect = lower value 1.01 | locus YDR195W, strain ref2 0.982 | locus YDR297W, strain sur2, stronger effect = lower value 0.989 | locus YDR318W, strain mcm21, stronger effect = lower value 0.982 | locus YDR334W, strain swr1, stronger effect = lower value 0.974 | locus YDR335W, strain msn5, stronger effect = lower value 1 | locus YDR363W, strain ESC2, stronger effect = lower value 1.05 | locus YDR388W, stronger effect = lower value 1 | locus YDR392W, strain spt3, stronger effect = lower value 0.928 | locus YDR502C, strain sam2, stronger effect = lower value 0.993 | locus YEL003W, strain gim4, stronger effect = lower value 1 | locus YEL037C, strain rad23, stronger effect = lower value 0.989 | locus YEL061C, strain CIN8 (second series), stronger effect = lower value 0.98 | locus YEL061C, strain CIN8, stronger effect = lower value 0.995 | locus YER002W, strain NOP16, stronger effect = lower value 0.991 | locus YER015W, strain faa2, stronger effect = lower value 0.988 | locus YER016W, strain bim1, stronger effect = lower value 0.999 | locus YER110C, stronger effect = lower value 0.973 | locus YER111C, strain swi4, stronger effect = lower value 0.978 | locus YER155C, strain BEM2 (second series), stronger effect = lower value 1 | locus YER155C, strain BEM2, stronger effect = lower value 1 | locus YER167W, strain BCK2, stronger effect = lower value 0.995 | locus YFR010W, strain ubp6, stronger effect = lower value 0.992 | locus YGL078C, strain dbp3, stronger effect = lower value 0.969 | locus YGL086W, strain mad1, stronger effect = lower value 1.01 | locus YGL167C, strain pmr1, stronger effect = lower value 0.991 | locus YGL173C, strain kem1, stronger effect = lower value 1 | locus YGL227W, strain vid30, stronger effect = lower value 0.995 | locus YGL240W, strain doc1, stronger effect = lower value 1.01 | locus YGL248W, strain PDE1, stronger effect = lower value 1 | locus YGL253W, strain hxk2, stronger effect = lower value 0.974 | locus YGR135W, strain pre9, stronger effect = lower value 0.949 | locus YGR229C, strain SMI1, stronger effect = lower value 1.03 | locus YGR252W, strain gcn5, stronger effect = lower value 0.963 | locus YHR013C, strain ard1, stronger effect = lower value 0.961 | locus YHR027C, strain rpn1, stronger effect = lower value 1.02 | locus YHR030C, strain SLT2, stronger effect = lower value 1.01 and 0.952 | locus YHR079C, strain IRE1 (second series), stronger effect = lower value 0.988 | locus YHR079C, strain IRE1, stronger effect = lower value 0.964 | locus YHR094C, strain hxt1, stronger effect = lower value 1 | locus YHR129C, strain ARP1, stronger effect = lower value 1 | locus YHR142W, strain chs7, stronger effect = lower value 0.967 | locus YHR200W, strain rpn10, stronger effect = lower value 0.985 | locus YIL066C, strain RNR3, stronger effect = lower value 0.997 | locus YIL073C, strain SPO22, stronger effect = lower value 0.938 | locus YIL125W, strain kgd1, stronger effect = lower value 1.01 | locus YIR030C, strain dcg1, stronger effect = lower value 0.978 | locus YJL092W, strain hpr5, stronger effect = lower value 0.988 | locus YJL095W, strain BCK1 (second series), stronger effect = lower value 0.994 | locus YJL095W, strain BCK1, stronger effect = lower value 0.986 and 0.963 | locus YJL115W, strain asf1, stronger effect = lower value 0.977 | locus YJL129C, strain trk1, stronger effect = lower value 0.983 | locus YJL134W, strain LCB3, stronger effect = lower value 1.01 | locus YJL154C, strain vps35, stronger effect = lower value 1.02 | locus YJL164C, strain tpk1, stronger effect = lower value 0.993 | locus YJL166W, strain qcr8, stronger effect = lower value 0.974 | locus YJL168C, strain set2, stronger effect = lower value 0.999 | locus YJL187C, strain SWE1 (second series), stronger effect = lower value 0.995 | locus YJL187C, strain SWE1, stronger effect = lower value 0.987
